# NPC1 prom act: activators of NPC1 promoter; Potency, µM (highest dose often 9.22 µM), inactives show top-dose activation, usual class: activators; AID 485313; actives 2.4% (n = 320,000); Huh7 NPC1 promoter luciferase reporter, 24 h; further: % of control where 0% means no effect; nearly all actives have a fitted effect of over 60% in size
#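 In 1536-well qHTS, Huh7 cells harboring an NPC1 promoter–luciferase construct received compound for 24 h; activation was quantified by luminescence following luciferase reagent addition.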
# FLuc modulator: firefly luciferase modulation, counter-screen for miR-21 project. P08659. purified FLuc, Km substrates, luminescence inhibition. Potency, µM (series often up to 57.5 µM), inactives show at the highest dose activity change, negative = inhibition, usual class: inhibitors. actives 6.9% (n = 360,000). AID 588342;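 further: plate controls were vehicle for no effect and reference inhibitor for full effect; nearly all actives have a fitted effect of over 55% in size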
# Target sequence (P08659 whole entry, looked up): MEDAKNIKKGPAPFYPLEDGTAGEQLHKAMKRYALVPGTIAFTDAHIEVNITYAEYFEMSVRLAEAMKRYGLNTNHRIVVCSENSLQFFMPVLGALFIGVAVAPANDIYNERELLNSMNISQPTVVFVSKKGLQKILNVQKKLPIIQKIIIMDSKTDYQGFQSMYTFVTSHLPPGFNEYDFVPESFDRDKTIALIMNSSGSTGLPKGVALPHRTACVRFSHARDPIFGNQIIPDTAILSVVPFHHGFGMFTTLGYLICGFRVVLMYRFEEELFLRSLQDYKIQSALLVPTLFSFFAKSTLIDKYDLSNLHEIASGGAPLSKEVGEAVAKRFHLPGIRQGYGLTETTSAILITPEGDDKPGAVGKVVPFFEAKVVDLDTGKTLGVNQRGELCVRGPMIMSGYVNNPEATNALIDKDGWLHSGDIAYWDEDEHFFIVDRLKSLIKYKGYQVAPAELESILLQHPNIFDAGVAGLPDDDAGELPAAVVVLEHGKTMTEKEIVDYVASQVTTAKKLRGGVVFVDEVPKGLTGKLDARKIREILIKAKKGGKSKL
#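 Purified P. pyralis luciferase (10nM final) with 10uM D-luciferin and 10uM ATP (Km levels) in 50mM Tris acetate pH 7.5, 10mM Mg acetate, 0.01% Tween-20, 0.05% BSA; qHTS 6-point titration, ~60 µM downward; luminescence read.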
# ELG1 genotox: inducers of genotoxicity in HEK293T ELG1-luciferase cells | HEK293T ELG1-luciferase reporter, luminescence, 16 h | actives 1.3% (n = 330,000) | Potency, µM (highest dose often 46 µM), inactives show top-dose activity change, positive = activation, actives largely listed as activators; further: % of control where 0% means no effect; nearly all actives have a fitted effect of over 60% in size
#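 Genotoxic stress is detected as increased luminescence from luciferase-tagged ELG1 in HEK293T cells, measured with ONE-Glo after a 16 hr treatment at 37 °C.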
# Rab9 promoter act: activators of Rab9 promoter; Huh7 Rab9 promoter-luciferase reporter, luminescence, 24 h; Potency, µM (highest dose often 9.22 µM), without a hit: at the highest dose activation, negative = inhibition, usual class: activators; actives 2.8% (n = 320,000); further: % of control where 0% means no effect; nearly all actives have a fitted effect of over 60% in size
#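 Cell-based reporter: Huh7 stable for Rab9 promoter-driven luciferase, plated in reduced-serum medium with 10% FBS at 1500 cells/well, compound-treated 24 h at 37 °C, luminescence read after 10 min reagent.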
# SMN2 splice up: increases expression of the SMN2 splice variant; HEK293 SMN2-luciferase splicing reporter, luminescence, 30-36 h; Potency, µM (highest dose often 46.1 µM), for inactives: top-dose activity change, positive = activation, hits mostly activators; actives 2.8% (n = 210,000); AID 1458; further: % of control where 0% means no effect; nearly all actives have a fitted effect of over 55% in size
#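 HEK293 cells carry an SMN2 minigene-luciferase reporter in which exon 7 inclusion puts luciferase in frame. Cells were seeded at 2000 cells/well, attached for 10-12 hours, then exposed to compounds for 30-36 hours at 37C before ONE-Glo luminescence.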
# ELG1 repair inh: inhibitors of ELG1-dependent DNA repair in HEK293T cells | HEK293T ELG1-luciferase reporter, luminescence, 16 h; DNA damage induced by 5-fluorouridine | Potency, µM (series often up to 46.1 µM), for inactives: at the highest dose activity change, negative = inhibition, actives largely listed as inhibitors | actives 2.3% (n = 330,000) | AID 504467; further: on the % scale 0 is the no-effect control and ±100 the full control effect; nearly all actives have a fitted effect of over 55% in size
#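 In this reporter screen, reduction of luminescence relative to DMSO vehicle indicated activity. Compounds and 5-fluorouridine were added together to 2,000 cells per well, incubated for 16 hr at 37 °C, then developed with ONE-Glo.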
# * = called active by the depositor; ? = inconclusive; · = no result given; [ ] = another dose, or the depositor's remark. Hits are enriched below; roughly 9.4% of the tested compounds scored in any of these assays. The call rests on the fitted dose curve; in most records, active means well fitted curve in the direction sought with a large enough effect; inconclusive means small, poorly fitted or top-dose-only effect, or another doubt; inactive means no such curve, though single readings can be large; an effect the other way counts as inactive or inconclusive. Potency means the concentration at half of the fitted maximal effect.
SMILES,NPC1 prom act,FLuc modulator,ELG1 genotox,Rab9 promoter act,SMN2 splice up,ELG1 repair inh
Cc1ccc(C)c(N2C(=O)N(Cc3ccccc3C)c3ccccc3S2(=O)=O)c1,·,-7%,·,·,·,·
COc1ccc(-c2cc(CCCC(=O)NCc3ccccn3)no2)cc1,13%,8.5µM*,10%,12%,-34%,?
O=C(O)c1ccc(NNC(=S)Nc2cc(C(F)(F)F)ccc2Cl)cc1,13%,24µM*,18µM*,9%,·,?
Cc1ccc(OCc2cc(C(=O)N(C)CC3CCOCC3)no2)cc1C,2.8µM*,12µM*,?,3.2µM*,·,?
Cc1ncoc1C(=O)Nc1ccc2c(c1)OCCO2,3.2µM*,12µM*,?,2.5µM*,16µM*,?
CCCn1cnc2c(sc3nc4c(cc32)CSC(C)(C)C4)c1=O,2.8µM*,?,4.6µM*,1.6µM*,13µM*,?
CS(=O)(=O)N1CCc2cc(C(=O)N3CCOCC3)ccc21,-4%,7%,-2%,-7%,2%,?
Fc1ccc(-c2csc(N3CCOCC3)n2)cc1,4µM*,21µM*,13%,2.5µM*,·,?
Cc1ccc(Cl)cc1N1CCN(C(=O)CCCCCn2c(=O)[nH]c3ccccc3c2=O)CC1,·,-3%,·,·,·,·
Cc1nc2cc(F)ccc2n1C1CCN(C(=O)c2c(F)cccc2F)CC1,-12%,1%,-6%,0%,-81%,?
Oc1c(Cl)cc(CN(Cc2cc(Cl)c(O)c(Cl)c2)C2CCCCC2)cc1Cl,·,·,·,·,-9%[9.22 µM],·
O=C(O)CSc1ncnc2nc[nH]c12,0%,2%,-1%,-3%,0%,-3%
CCC(Sc1nnc2c(n1)[nH]c1ccccc12)C(=O)Nc1nnc(C(C)C)s1 (centres undefined),·,?,·,·,-1%,·
CC1CC1C(=O)Nc1nc(-c2ccccc2)cs1 (centres undefined),21%,24µM*,?,?,-7%,?
COc1ccc(NC(=O)CN(C)C(=O)c2cn(-c3ccccc3)nc2-c2cccs2)cc1,-2%,17µM*,-25%,-5%,·,?
CS(=O)(=O)c1ccc2nc(NC(=O)C3=NN(c4ccccc4)C(=O)CC3)sc2c1,0%,?,-7%,0%,·,-3%
Fc1ccc(CSc2nc3ccccc3[nH]2)c2ccccc12,0%,24µM*,5%,17%,-5%,4%
CCOC(=O)c1csc(-c2ccc3c(c2)CCO3)n1,3.5µM*,4.8µM*,?,2.2µM*,·,?
COc1ccc(C(=O)Nc2ccc(Cl)cn2)cc1Cl,2.5µM*,11µM*,?,3.5µM*,?,?
Cc1ccccc1Nc1nc(-c2sc(NC(=O)c3ccco3)nc2C)cs1,0%,?,-2%,1%,-6%,?
Cc1ccc(NC(=O)c2ccc(-c3ccccc3)s2)cc1,·,-15%,·,·,5%,·
Cn1ccc(NC(=O)c2ccc(Cl)cc2)n1,4%,?,?,19%,·,?
CC1(C)Cc2c(sc(NC(=O)c3ccco3)c2C(=O)O)CO1,?,6.7µM*,?,?,?,?
COc1ccc(OC)c(NC(=O)COC(=O)CNC(=O)c2ccc(OC)c(OC)c2)c1,-1%,0%,0%,2%,-2%,17%
O=C(COC(=O)c1c2c(nc3ccccc13)CCCCC2)c1ccc(Cl)s1,1%,13µM*,-9%,13%,1%,?
Nc1ccc(-c2nc3cc(N)ccc3n2CCO)cc1,1%,0%,0%,1%,·,0%
Cc1cc(C)c2c(-n3cccc3)c(C(=O)O)sc2n1,1µM*,2.7µM*,?,0.63µM*,?,?
COc1ccc2c(c1)c(CC(=O)Nc1cccc(F)c1C)c(C)n2C(=O)c1ccc(Cl)cc1,·,-1%,·,·,4%,·
Cc1ccc(C)c(CN2C(=O)C3(c4ccccc42)N(c2ccc(Cl)cc2)C(=O)CS3(=O)=O)c1 (centres undefined),·,-7%,·,·,·,·
COc1ccc(OC)c(/C=C/C(=O)Nc2ccc3c(c2)CCC3)c1,6%,11µM*,0%,1%,12%,2%

# Assay outcomes: PubChem, National Center for Advancing Translational Sciences (NCATS)
